Our source for the binding signal values is publication PMC11006913.

Where a chain is given by its changes, count along the chain named.

Assay in all cases: PBM; 200 nM protein, PBS
Settings in all cases: dsDNA, one strand shown

The target in assay [1] is T1, SIX6 (Homo sapiens, UniProt O95475 114-200, L167I).
T1 sequence: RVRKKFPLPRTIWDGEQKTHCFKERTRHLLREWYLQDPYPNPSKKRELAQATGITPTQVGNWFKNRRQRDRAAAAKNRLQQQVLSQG

Assay [2] deals with T2, SIX6 (Homo sapiens, UniProt O95475 114-200, L143V).
T2 sequence: T1 sequence with L30V, I54L

For assay [3], the target named is T3, SIX6 (Homo sapiens, UniProt O95475 114-200, H141N).
T3 sequence: T1 sequence with H28N, I54L

In assay [4] the target is T4, SIX6 (Homo sapiens, UniProt O95475 114-200, T165P).
T4 sequence: T1 sequence with T52P, I54L

For assay [5], the target named is T5, SIX6 (Homo sapiens, UniProt O95475 114-200, L167M).
T5 sequence: T1 sequence with I54M

Assay [6] addresses T6, SIX6 (Homo sapiens, UniProt O95475 114-200, L143M).
T6 sequence: T1 sequence with L30M, I54L

For assay [7], the target named is T7, SIX6 (Homo sapiens, UniProt O95475 114-200, L143I).
T7 sequence: T1 sequence with L30I, I54L

For assay [8], the target named is T8, SIX6 (Homo sapiens, UniProt O95475 114-200, T165G).
T8 sequence: T1 sequence with T52G, I54L

The target of assay [9] is T9, SIX6 (Homo sapiens, UniProt O95475 114-200, T139Q).
T9 sequence: T1 sequence with T26Q, I54L

The target in assay [10] is T10, SIX6 (Homo sapiens, UniProt O95475 114-200, T165A).
T10 sequence: T1 sequence with T52A, I54L

In assay [11] the target is T11, SIX6 (Homo sapiens, UniProt O95475 114-200, L167V).
T11 sequence: T1 sequence with I54V

Assay [12] deals with T12, SIX6 (Homo sapiens, UniProt O95475 114-200).
T12 sequence: T1 sequence with I54L

Assay [13] has as its target T13, SIX6 (Homo sapiens, UniProt O95475 114-200, T165I).
T13 sequence: T1 sequence with T52I, I54L

Regarding GTATGATA, the binding signal is 11 upbm affinity estimate (log intensity, higher = more binding, comparable within an allelic series) with SIX6 [1]; 10.5 upbm affinity estimate (log intensity, higher = more binding, comparable within an allelic series) in the assay with SIX6 [2]; 11.1 upbm affinity estimate (log intensity, higher = more binding, comparable within an allelic series) in the assay with SIX6 [3]; 10.1 upbm affinity estimate (log intensity, higher = more binding, comparable within an allelic series) with SIX6 [4]; 10.6 upbm affinity estimate (log intensity, higher = more binding, comparable within an allelic series) with SIX6 [5]; 11 upbm affinity estimate (log intensity, higher = more binding, comparable within an allelic series) with SIX6 [6]. In addition, the binding signal is 10.5 upbm affinity estimate (log intensity, higher = more binding, comparable within an allelic series) with SIX6 [7]; 11.2 upbm affinity estimate (log intensity, higher = more binding, comparable within an allelic series) with SIX6 [8]; 11.2 upbm affinity estimate (log intensity, higher = more binding, comparable within an allelic series) with SIX6 [9]; 11 upbm affinity estimate (log intensity, higher = more binding, comparable within an allelic series) with SIX6 [10]; 10.9 upbm affinity estimate (log intensity, higher = more binding, comparable within an allelic series) with SIX6 [11]; 11 upbm affinity estimate (log intensity, higher = more binding, comparable within an allelic series) in the assay with SIX6 [12]. In the assay with SIX6 [13], the binding signal was 10.9 upbm affinity estimate (log intensity, higher = more binding, comparable within an allelic series).
In the case of CTCGATAC, the binding signal was 10.6 upbm affinity estimate (log intensity, higher = more binding, comparable within an allelic series) in the assay with SIX6 [1]; 10 upbm affinity estimate (log intensity, higher = more binding, comparable within an allelic series) with SIX6 [2]; 10.6 upbm affinity estimate (log intensity, higher = more binding, comparable within an allelic series) in the assay with SIX6 [3]; 9.7 upbm affinity estimate (log intensity, higher = more binding, comparable within an allelic series) with SIX6 [4]; 10.2 upbm affinity estimate (log intensity, higher = more binding, comparable within an allelic series) with SIX6 [5]; 10.6 upbm affinity estimate (log intensity, higher = more binding, comparable within an allelic series) in the assay with SIX6 [6]. Besides, the binding signal was 10.1 upbm affinity estimate (log intensity, higher = more binding, comparable within an allelic series) with SIX6 [7]; 10.8 upbm affinity estimate (log intensity, higher = more binding, comparable within an allelic series) in the assay with SIX6 [8]; 10.8 upbm affinity estimate (log intensity, higher = more binding, comparable within an allelic series) in the assay with SIX6 [9]; 10.6 upbm affinity estimate (log intensity, higher = more binding, comparable within an allelic series) in the assay with SIX6 [10]; 10.4 upbm affinity estimate (log intensity, higher = more binding, comparable within an allelic series) with SIX6 [11]; 10.6 upbm affinity estimate (log intensity, higher = more binding, comparable within an allelic series) with SIX6 [12]. The binding signal in the assay with SIX6 [13] was 10.5 upbm affinity estimate (log intensity, higher = more binding, comparable within an allelic series).
Turning to GGTATCAA, the binding signal with SIX6 [1] is 11.6 upbm affinity estimate (log intensity, higher = more binding, comparable within an allelic series); with SIX6 [2] it was 10.6 upbm affinity estimate (log intensity, higher = more binding, comparable within an allelic series); with SIX6 [3], 11.7 upbm affinity estimate (log intensity, higher = more binding, comparable within an allelic series); with SIX6 [4], 9.74 upbm affinity estimate (log intensity, higher = more binding, comparable within an allelic series); in the assay with SIX6 [5], 11 upbm affinity estimate (log intensity, higher = more binding, comparable within an allelic series); in the assay with SIX6 [6], 11.4 upbm affinity estimate (log intensity, higher = more binding, comparable within an allelic series). In addition, the binding signal with SIX6 [7] is 10.6 upbm affinity estimate (log intensity, higher = more binding, comparable within an allelic series); with SIX6 [8] it was 11.6 upbm affinity estimate (log intensity, higher = more binding, comparable within an allelic series); in the assay with SIX6 [9], 11.5 upbm affinity estimate (log intensity, higher = more binding, comparable within an allelic series); with SIX6 [10], 11.6 upbm affinity estimate (log intensity, higher = more binding, comparable within an allelic series); with SIX6 [11] it was 11.4 upbm affinity estimate (log intensity, higher = more binding, comparable within an allelic series); with SIX6 [12], 11.4 upbm affinity estimate (log intensity, higher = more binding, comparable within an allelic series). In the assay with SIX6 [13], the binding signal was 11.4 upbm affinity estimate (log intensity, higher = more binding, comparable within an allelic series).
Turning to GACGGCCC, the binding signal with SIX6 [1] is 8.94 upbm affinity estimate (log intensity, higher = more binding, comparable within an allelic series); in the assay with SIX6 [2], 8.75 upbm affinity estimate (log intensity, higher = more binding, comparable within an allelic series); with SIX6 [3] it was 8.98 upbm affinity estimate (log intensity, higher = more binding, comparable within an allelic series); with SIX6 [4] it was 8.86 upbm affinity estimate (log intensity, higher = more binding, comparable within an allelic series); in the assay with SIX6 [5] it was 8.9 upbm affinity estimate (log intensity, higher = more binding, comparable within an allelic series); with SIX6 [6] it was 8.78 upbm affinity estimate (log intensity, higher = more binding, comparable within an allelic series). Also, the binding signal with SIX6 [7] was 8.82 upbm affinity estimate (log intensity, higher = more binding, comparable within an allelic series); with SIX6 [8], 9 upbm affinity estimate (log intensity, higher = more binding, comparable within an allelic series); in the assay with SIX6 [9], 8.92 upbm affinity estimate (log intensity, higher = more binding, comparable within an allelic series); with SIX6 [10], 8.88 upbm affinity estimate (log intensity, higher = more binding, comparable within an allelic series); with SIX6 [11], 8.84 upbm affinity estimate (log intensity, higher = more binding, comparable within an allelic series); with SIX6 [12], 8.88 upbm affinity estimate (log intensity, higher = more binding, comparable within an allelic series). For the same sequence, the binding signal in the assay with SIX6 [13] was 8.88 upbm affinity estimate (log intensity, higher = more binding, comparable within an allelic series).
With ACGTATCA, the binding signal was 11.3 upbm affinity estimate (log intensity, higher = more binding, comparable within an allelic series) in the assay with SIX6 [1]; 10.3 upbm affinity estimate (log intensity, higher = more binding, comparable within an allelic series) with SIX6 [2]; 11.3 upbm affinity estimate (log intensity, higher = more binding, comparable within an allelic series) with SIX6 [3]; 9.82 upbm affinity estimate (log intensity, higher = more binding, comparable within an allelic series) with SIX6 [4]; 10.7 upbm affinity estimate (log intensity, higher = more binding, comparable within an allelic series) in the assay with SIX6 [5]; 11.1 upbm affinity estimate (log intensity, higher = more binding, comparable within an allelic series) in the assay with SIX6 [6]. The binding signal with SIX6 [7] is 10.4 upbm affinity estimate (log intensity, higher = more binding, comparable within an allelic series); with SIX6 [8], 11.3 upbm affinity estimate (log intensity, higher = more binding, comparable within an allelic series); with SIX6 [9], 11.3 upbm affinity estimate (log intensity, higher = more binding, comparable within an allelic series); with SIX6 [10], 11.2 upbm affinity estimate (log intensity, higher = more binding, comparable within an allelic series); in the assay with SIX6 [11], 11.1 upbm affinity estimate (log intensity, higher = more binding, comparable within an allelic series); with SIX6 [12], 11.1 upbm affinity estimate (log intensity, higher = more binding, comparable within an allelic series). Also, the binding signal with SIX6 [13] was 11 upbm affinity estimate (log intensity, higher = more binding, comparable within an allelic series).
For the sequence CGCCCACC, the binding signal with SIX6 [1] was 9.03 upbm affinity estimate (log intensity, higher = more binding, comparable within an allelic series); with SIX6 [2] it was 9.02 upbm affinity estimate (log intensity, higher = more binding, comparable within an allelic series); with SIX6 [3], 9.04 upbm affinity estimate (log intensity, higher = more binding, comparable within an allelic series); with SIX6 [4], 9.15 upbm affinity estimate (log intensity, higher = more binding, comparable within an allelic series); in the assay with SIX6 [5], 9.04 upbm affinity estimate (log intensity, higher = more binding, comparable within an allelic series); with SIX6 [6] it was 9.02 upbm affinity estimate (log intensity, higher = more binding, comparable within an allelic series). Moreover, the binding signal with SIX6 [7] is 9.17 upbm affinity estimate (log intensity, higher = more binding, comparable within an allelic series); in the assay with SIX6 [8] it was 9.11 upbm affinity estimate (log intensity, higher = more binding, comparable within an allelic series); with SIX6 [9], 9.21 upbm affinity estimate (log intensity, higher = more binding, comparable within an allelic series); in the assay with SIX6 [10], 9.07 upbm affinity estimate (log intensity, higher = more binding, comparable within an allelic series); in the assay with SIX6 [11] it was 9.06 upbm affinity estimate (log intensity, higher = more binding, comparable within an allelic series); in the assay with SIX6 [12], 9.1 upbm affinity estimate (log intensity, higher = more binding, comparable within an allelic series). The binding signal with SIX6 [13] is 9.03 upbm affinity estimate (log intensity, higher = more binding, comparable within an allelic series).
